Screening results (PubChem BioAssay)
Shown are actives, neighbours in structure and some others; about 4.3% of the full set was active somewhere.
Autofluor counter: flagged as autofluorescent in microsphere protease counterscreen; hit rate 3.1% among 360,000; compound autofluorescence counterscreen, microsphere flow cytometry; stronger effect = higher value; fluorescence intensity (no concentration beside the values); in the data active means fluorescence intensity above about 16000; inconclusive means no clear call, values can overlap the other calls
BoNT F protease: BoNT/F light chain protease inhibitors, primary screen, biochemical, flow cytometry, MLPCN library; inhibition, % at 10 µM; Multiplex microsphere protease cleavage assay; hit rate 0.22% among 360,000; Botulinum neurotoxin type F light chain protease (Clostridium botulinum); in the data active means inhibition above about 35%, passing the limit was not always enough; inconclusive means no clear call, values can overlap the other calls
MazEF act: activators of E. coli MazEF toxin-antitoxin RNase, primary screen, biochemical, fluorescence, uHTS; Endoribonuclease toxin MazF (Escherichia coli (strain K12)), P0AE70; FAM/BHQ RNA-DNA oligo cleavage fluorescence, 5 h; activation, % at 20 µM; hit rate 0.32% among 350,000; AID 504720, 2011; in the data active means activation above about 50%
Target sequence (P0AE70 whole entry, looked up): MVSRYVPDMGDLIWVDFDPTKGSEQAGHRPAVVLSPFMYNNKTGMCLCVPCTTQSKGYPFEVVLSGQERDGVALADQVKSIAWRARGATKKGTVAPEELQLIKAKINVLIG
Anthrax LF inh2: Bacillus anthracis LF protease inhibitors, primary screen, biochemical, multiplex microsphere, MLPCN library; hit rate 0.12% among 360,000; Lethal factor (Bacillus anthracis), P15917; inhibition, % at 10 µM; AID 588501, 2011; multiplex microsphere protease cleavage assay
PfHsp40 rescue: rescue of yeast from PfHsp40 toxicity, primary screen, S. cerevisiae, ATP luminescence | S. cerevisiae expressing PfHsp40, growth rescue | growth rescue, % at 12.5 µM | hit rate 0.68% among 340,000 | AID 504582, 2011; in the data active means growth rescue above about 28%, passing the limit was not always enough; inconclusive means no clear call, values can overlap the other calls;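 further: yeast W303a lacking pdr1 and pdr3 grown in galactose medium; growth measured after three days at 30 °C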
BoNT A protease: BoNT/A light chain protease inhibitors, primary screen, biochemical, flow cytometry, MLPCN library; AID 588499, 2011; inhibition, % at 10 µM; Botulinum neurotoxin type A light chain protease (Clostridium botulinum A str. ATCC 3502); multiplex microsphere protease substrate cleavage; hit rate 0.17% among 360,000
Each line names hits and unclear results; the compound was inactive in the other large screens. Unless noted, no stated cut-off is given here; in the data, active means inhibition above about 30%; inconclusive means no clear call, values can overlap the other calls; inactive means below that.

Cc1cc2c(c(=O)n1CCc1ccccc1)C(c1ccco1)C(C#N)=C(N)O2 (stereo not drawn)	Autofluor counter 23680
Cc1ccc2cc(C(c3nnnn3C3CCCC3)N(Cc3cccnc3)Cc3ccco3)c(=O)[nH]c2c1 (stereo not drawn)	none
CCn1c(SCC(=O)NCc2ccccc2)nnc1-c1c[nH]c2ccccc12	Autofluor counter 22868
Cc1ccccc1S(=O)(=O)N1[C@@H](c2ccc(Br)cc2)C(C(=O)O)=CC[C@H]1c1ccc(Cl)cc1	none
C=CC(=O)N1CCCC(Nc2nc(Nc3ccc(N(C)C(=O)CC)cc3C)nc3nc[nH]c23)C1 (stereo not drawn)	none
O=c1c2ccccc2nc(COc2ccccc2)n1/N=C/c1ccc(O)cc1O	PfHsp40 rescue 52.3
CC(=O)/C(=N/Nc1ccccc1)N1CCOCC1	Autofluor counter 22407
CCOc1ccc(-c2c(=O)n(OCc3ccccn3)c3ccccc3[n+]2[O-])cc1	Autofluor counter 22653
C=CCOc1ccc(C2C(C(=O)c3cccs3)=C(O)C(=O)N2c2nnc(C)s2)cc1 (stereo not drawn)	BoNT F protease 170, MazEF act 315
Nc1nnnn1CC(=O)OCc1cccc(Br)c1	Autofluor counter 23207, BoNT A protease inconclusive
Cc1cccn2c(=O)c3cc(C(=O)NCc4ccco4)c(=N)n(CCc4ccccc4)c3nc12	MazEF act 54.0
c1ccc(CCNCCCOc2cccc3ccccc23)cc1	BoNT F protease inconclusive
CCC(=O)Nc1c2c(nn1-c1ccc(C)cc1C)CSC2	PfHsp40 rescue 47.9
COc1ccc(NC(=O)C23CCC(C)(C(=O)O2)C3(C)C)cc1 (stereo not drawn)	none
O=C(C1=C(O)C(=O)N(c2nccs2)C1c1ccccc1)c1cc2ccccc2o1 (stereo not drawn)	BoNT F protease inconclusive, MazEF act 227
CN(Cc1ccccc1)C(=O)c1cccc(NC(=O)Cc2cccc(NC(=O)C3CCN(C(=O)c4ccccc4)CC3)c2)c1	none
O=C(O)c1ccc(OCCN2CCCC2=O)cc1	Autofluor counter 19644
COc1cc(/C=C/C(=O)c2ccc(Cl)s2)cc(OC)c1O	Autofluor counter 21357, BoNT A protease inconclusive
Cc1cc(C)cc(NC(=O)CSc2nnc(-c3ccccc3)n2N)c1	none
O=C(c1cnc(-c2ccccc2)s1)c1ccc(Cl)cc1Cl	Autofluor counter 22951, BoNT A protease inconclusive
Cc1ccccc1-c1ccc(/C=C2/SC(N3CCOCC3)=NC2=O)o1	BoNT F protease inconclusive, MazEF act 151
CCOC(=O)CSc1nc(N)c(C#N)c(CC(C)C)c1C#N	Autofluor counter 21729, BoNT A protease inconclusive
CN1CCN(C(=O)/C(=C/c2ccc(F)cc2)NC(=O)c2ccccc2)CC1	none
C[C@@H](c1ccccc1)N1C[C@H](COCc2ccccc2)Oc2cc(N3CC[C@H](O)C3)ccc2S1(=O)=O	none (no result: MazEF act, PfHsp40 rescue)
Cn1cnnc1SCC(=O)NCCc1ccccc1	Autofluor counter 23752
Nc1[nH]c(C(=O)c2ccccc2)c(-c2ccccc2Br)c1C(=O)c1ccccc1	none (no result: MazEF act, PfHsp40 rescue)
CCOC(=O)C1(Cc2cccc(Cl)c2)CCCN(C(=O)c2occc2C)C1 (stereo not drawn)	PfHsp40 rescue 121.6
O=C(COc1ccc(F)cc1)Nc1nc(-c2ccccn2)cs1	none
Cc1nn(C)cc1/C=C/C(=O)c1ccccc1	Autofluor counter 16636
CC(=NCCN1CCOCC1)c1c(O)n(Cc2ccccc2)c(=O)[nH]c1=O	none
N#C/C(=N\Nc1ccc(Cl)cc1)C(=O)c1ccccc1	none
O=S(=O)(Nc1ccon1)c1ccc(Br)cc1	none
C[n+]1cccc(C(=O)Nc2ccccc2)c1	none
CC1=CC(C)(C)N2C(=O)C3(SCC(=O)N3c3ccc(O)cc3)c3cc(C)cc1c32 (stereo not drawn)	Autofluor counter 20630
CCCC(=O)Nc1ccccc1NC(=O)C1CCCCC1	Autofluor counter 23241
CC(C)(C)c1ccc(S(=O)(=O)NC(=O)C2(C)CCN2C(=O)Cc2cccs2)cc1 (stereo not drawn)	none (no result: MazEF act, PfHsp40 rescue)
Cc1cccc(NS(=O)(=O)c2ccc(C)c(C(=O)NC3CCN(Cc4ccccc4)CC3)c2)c1	Autofluor counter 30942
COc1ccc(-c2ccc(CN3C(C(C)C)C(=O)N(Cc4cn(CC5CCCCC5)nn4)CCS3(=O)=O)cc2)cc1OC (stereo not drawn)	none (no result: PfHsp40 rescue)
O=C(c1ccc(CS(=O)(=O)c2cccc(C(F)(F)F)c2)o1)N1CCN(c2ccccn2)CC1	Autofluor counter 23435, BoNT A protease inconclusive
Cn1ccc2c(-c3ccc4c(c3)OCCO4)cc3c(c21)C1CCC3O1 (stereo not drawn)	none (no result: MazEF act, PfHsp40 rescue)
O=C(c1cnc2ccccn2c1=O)N1CCCc2ccccc21	Autofluor counter 17332
CCN(C(C)=O)c1nc(CSc2nnc(NC(C)C)s2)cs1	Autofluor counter 19610, BoNT A protease inconclusive
Cc1cccn2c(=O)c3cc(C(=O)NCCc4ccccc4)c(=N)n(Cc4ccco4)c3nc12	none
CCOC(=O)c1c[nH]c2c(Cl)c(Cl)ccc2c1=O	none
Cc1c(C)c2cc(Cl)c(O)c(CN(C)C)c2oc1=O	none
COc1ccc(NC(=O)C[C@H]2C(=O)N(c3ccc(Br)cc3)C[C@@H]2C)cc1	none (no result: PfHsp40 rescue)
CN(C)S(=O)(=O)Oc1cccc(C(=O)Nc2cccc(Cl)c2)c1	none
O=C(NCc1ccco1)c1cc2n(n1)C(C(F)(F)F)CC(c1ccc(Br)cc1)N2 (stereo not drawn)	none
CCOCCCNC(=O)c1c[nH]c2ccc(C)cc2c1=O	Autofluor counter 22538
COc1ccc2c(c1OC)C(=O)OC2C/C(=N\NC(N)=O)c1ccccc1 (stereo not drawn)	none
CC(NC(=O)c1ccc(C(=O)c2ccccc2)cc1)c1ccc(S(N)(=O)=O)cc1 (stereo not drawn)	none
COc1ccccc1OC[C@H](O)CO	none
O=C(C1CCN(S(=O)(=O)N2CCOCC2)CC1)N1CCN(c2ccc(F)cc2)CC1	none
Cn1nc(C(F)(F)F)c(/C=N/OC(=O)c2ccc(Cl)cc2)c1Cl	none
COc1ccccc1NC(=O)Cc1csc(NC(=S)Nc2ccc(C)cc2)n1	Autofluor counter 16561
O=C(O)CN1C(=O)/C(=C\c2ccccc2OCc2ccc(Cl)cc2Cl)SC1=S	BoNT F protease inconclusive, PfHsp40 rescue 53
COc1ccc(S(=O)(=O)CCc2nnc(NC(=O)c3ccc(F)cc3)s2)cc1	none
O=C1C=C(N(CCO)CCO)C2(CCCCC2)O1	Autofluor counter 22987, BoNT A protease inconclusive
CCCCC(=O)OCc1cn(-c2ccc(Cl)cc2)nn1	Autofluor counter 22405
CCOC(=O)c1c(S(=O)(=O)N2CCCC(C(=O)Nc3cccc(C)n3)C2)c(C)n(C)c1C (stereo not drawn)	none
CC(Oc1ccc(Cl)cc1Cl)c1nc(-c2ccc(NC(=O)c3ccncc3)cc2)no1 (stereo not drawn)	Autofluor counter 21041
CC(=O)Oc1ccc2c(c1)Oc1cc(OC(C)=O)ccc1C21OC(=O)c2ccccc21	Autofluor counter 17180 (no result: MazEF act)
C[C@@H]1CN([C@H](C)CO)C(=O)CCCn2nncc2CO[C@@H]1CN(C)S(=O)(=O)c1ccc(F)cc1	none (no result: PfHsp40 rescue)
COc1ccc(OC)c(CCNC(=O)Cn2nc(C)c3c(C)n(-c4ccccc4)nc3c2=O)c1	none
CCN(CC)CCN1C(=O)c2ccccc2NC1c1ccc(C)cc1 (stereo not drawn)	Autofluor counter 23099, BoNT A protease inconclusive
COc1cccc2cc(C(=O)C3=C(O)C(=O)N(CCN(C)C)C3c3ccc(Cl)cc3)oc12 (stereo not drawn)	BoNT F protease inconclusive, Anthrax LF inh2 30, BoNT A protease inconclusive
